As usually defined, the AC50 is the midpoint of the concentration-response curve, whichever way the signal moves.

Eleven molecules from PubChem BioAssay (EPA / NIEHS) can be followed below.

Structures are written as SMILES. Records with an inconclusive call do not appear. Calls of active or inactive are those of the source. The calls were made as follows: active = hit-call score of the fitted dose curve at least 0.9, where 1 is the maximum; inconclusive = response in the unintended direction; inactive = score below 0.9.

In the assay the target is human Protein Tyrosine Phosphatase Receptor Type C (PTPRC), PTPRC (gene 5788) (UniProt P08575). The assay is described as follows: NVS_ENZ_hPTPRC: NovaScreen (NVS) Enzymatic Assay for human Protein Tyrosine Phosphatase Receptor Type C (PTPRC) (AID 2283212). Here is the method: NVS_ENZ_hPTPRC is a biochemical, single-readout assay that uses extracted gene-proteins from yeast cells in a cell-free assay. Measurements were taken 1 hour after chemical dosing in a 96-well plate.NVS_ENZ_hPTPRC is one of one assay component(s) measured or calculated from the NVS_ENZ_hPTPRC assay. It is designed to make measurements of enzyme activity, a form of enzyme reporter, as detected with absorbance signals by Colorimetric technology.Data from the assay component NVS_ENZ_hPTPRC was analyzed into 1 assay endpoint. This assay endpoint, NVS_ENZ_hPTPRC, was analyzed in the positive analysis fitting direction relative to DMSO as the negative control and baseline of activity. Using a type of enzyme reporter, loss-of-signal activity can be used to understand changes in the enzymatic activity as they relate to the gene PTPRC. Furthermore, this assay endpoint can be referred to as a primary readout, because this assay has produced multiple assay endpoints where this one serves a enzymatic activity function. To generalize the intended target to other relatable targets, this assay endpoint is annotated to the phosphatase intended target family, where the subfamily is receptor tyrosine phosphatase.
human Protein Tyrosine Phosphatase Receptor Type C (PTPRC), PTPRC (gene 5788), sequence (P08575 whole entry, looked up): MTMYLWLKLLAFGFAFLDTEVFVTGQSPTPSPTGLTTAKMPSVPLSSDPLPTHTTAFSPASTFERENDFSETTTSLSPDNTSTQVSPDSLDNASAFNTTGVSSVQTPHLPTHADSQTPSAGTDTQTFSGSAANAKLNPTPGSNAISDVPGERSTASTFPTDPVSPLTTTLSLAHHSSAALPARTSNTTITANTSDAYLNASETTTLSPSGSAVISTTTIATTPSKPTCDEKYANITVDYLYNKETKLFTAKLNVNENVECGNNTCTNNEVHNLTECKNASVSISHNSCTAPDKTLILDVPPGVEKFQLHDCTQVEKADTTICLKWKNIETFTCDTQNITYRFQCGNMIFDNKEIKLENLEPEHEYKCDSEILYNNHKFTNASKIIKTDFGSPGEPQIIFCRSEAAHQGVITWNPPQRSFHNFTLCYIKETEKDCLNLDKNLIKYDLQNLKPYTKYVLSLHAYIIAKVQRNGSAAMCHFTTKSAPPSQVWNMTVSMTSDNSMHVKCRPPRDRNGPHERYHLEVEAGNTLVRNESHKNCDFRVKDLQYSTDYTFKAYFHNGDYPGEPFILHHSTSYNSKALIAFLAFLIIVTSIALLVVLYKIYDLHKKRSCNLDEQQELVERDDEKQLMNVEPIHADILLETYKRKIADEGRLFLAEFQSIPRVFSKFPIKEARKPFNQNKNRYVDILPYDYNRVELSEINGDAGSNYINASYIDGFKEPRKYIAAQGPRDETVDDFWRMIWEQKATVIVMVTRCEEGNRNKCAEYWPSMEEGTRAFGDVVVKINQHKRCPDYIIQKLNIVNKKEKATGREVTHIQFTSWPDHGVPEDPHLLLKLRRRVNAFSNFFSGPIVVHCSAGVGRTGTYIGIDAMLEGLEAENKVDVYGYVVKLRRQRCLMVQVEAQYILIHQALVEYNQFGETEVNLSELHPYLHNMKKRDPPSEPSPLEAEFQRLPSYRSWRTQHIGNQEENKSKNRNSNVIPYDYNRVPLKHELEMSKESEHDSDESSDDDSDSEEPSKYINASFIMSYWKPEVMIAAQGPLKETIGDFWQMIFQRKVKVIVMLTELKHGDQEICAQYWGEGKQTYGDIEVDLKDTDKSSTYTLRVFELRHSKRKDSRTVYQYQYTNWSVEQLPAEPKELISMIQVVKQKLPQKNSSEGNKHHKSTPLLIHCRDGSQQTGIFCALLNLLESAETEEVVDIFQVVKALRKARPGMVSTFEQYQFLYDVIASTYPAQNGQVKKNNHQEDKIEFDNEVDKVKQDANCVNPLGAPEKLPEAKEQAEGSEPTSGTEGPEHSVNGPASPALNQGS
Binding assays used specific radioligands (tritiated, iodinated) with non-radioactive competitive displacement ligands in agonist or antagonist protocols (as indicated) and various reference compounds and inhibitors to titrate specific binding to receptors and transporters. Most enzyme assays (CYPs, kinases, phosphatases, proteases, HDACs) used recombinant protein and specific substrates (fluorescence mostly, some colorimetric and radioactive) and inhibitors, followed by a biochemical separation of substrate and product. All assays for the biochemical HTS were initially run in duplicate at a single concentration (10 uM for CYP450 assays and 25 uM for all others). Assay-chemical combinations meeting a pre-defined threshold (e.g., 30% inhibition and other criteria defined below) were then run in singleton concentration-response format with maximum concentration of 20 uM for CYPs and 50 uM for all others. Each assay was run with positive and negative controls, and concurrent controls on every plate. The follow-up (secondary) screen tested active chemical-pairs in concentration series, as well as a few additional assays not tested in the primary screen, some selected negative inactives, and several cases re-run in the concentration series for confirmatory purposes.
On to `CC(C)(C)C(O)(CCc1ccc(Cl)cc1)Cn1cncn1` (stereo unspecified), for which the molecule was called inactive.
`c1ccc(NNc2ccccc2)cc1`: the AC50 is 18.2 µM (active).
With `Nc1ccc(Cl)cc1N`, the AC50 was 16.2 µM (active).
Take `CN(C)C(=O)Nc1ccc(Cl)cc1`: the molecule was classed as inactive.
For the molecule `CN(C)[C@@H]1C(=O)C(C(N)=O)=C(O)[C@@]2(O)C(=O)C3=C(O)c4c(O)cccc4[C@@](C)(O)[C@H]3C[C@@H]12`, the AC50 was 15.6 µM (active).
As for `O=[N+]([O-])c1ccc(Oc2ccc(Cl)cc2Cl)cc1`, the call was inactive.
Same read-out and setting: the result for `[O-][Cl+]O` reads “inactive”.
Take `Cc1cccc(N)c1N`: the half-maximal activity concentration (AC50) was 15.8 µM (active).
In the case of `COC(=O)c1ccccc1N`, the outcome was inactive.
On to `ClCCOCCCl`, for which the outcome was inactive.
With `C[C@]12C=CC3=C4CCC(=O)C=C4CC[C@H]3[C@@H]1CC[C@@H]2O`, the AC50 was 9.63 µM (active).
